# Test results published in PubChem BioAssay (EPA / NIEHS).
# Calls of active or inactive are those of the source. Rule for the calls: active = hit-call score of the fitted dose curve at least 0.9, where 1 is the maximum; inactive = score below 0.9.
# Assay: ATG_Oct_MLP_CIS: Attagene CIS-FACTORIAL HepG2 Assay for human Octamer-Binding Transcription Factor (Oct) (AID 2282993)
# Conditions: HepG2 Attagene cis-factorial Oct reporter, mRNA; actives raise or lower the signal
# Protocol: ATG_CIS is a cell-based, multiplexed-readout assay that uses HepG2, a human liver cell line, with measurements taken at 24 hours after chemical dosing in a 24-well plate.ATG_Oct_MLP_CIS is one of 52 assay component(s) measured or calculated from the ATG_CIS assay. It is designed to make measurements of mRNA induction, a form of inducible reporter, as detected with fluorescence intensity signals by Reverse transcription polymerase chain reaction (RT-PCR) and Capillary electrophoresis technology.Data from the assay component ATG_Oct_MLP_CIS was analyzed into 1 assay endpoint. This assay endpoint, ATG_Oct_MLP_CIS, was analyzed with bidirectional fitting relative to DMSO as the negative control and baseline of activity. Using a type of inducible reporter, measures of mRNA for gain or loss-of-signal activity can be used to understand the reporter gene at the transcription factor-level as they relate to the gene POU2F1. Furthermore, this assay endpoint can be referred to as a primary readout, because this assay has produced multiple assay endpoints where this one serves a reporter gene function. To generalize the intended target to other relatable targets, this assay endpoint is annotated to the dna binding intended target family, where the subfamily is POU domain protein.
# Human liver HepG2 cells are transiently transfected with multiple reporter transcription units (MRTUs) in 6-well plates using FuGene 6 reagent (Roche; 3 ml FuGene/1 mg DNA). The MRTU constructs are regulated by a cis-regulating element (promoter). […] A major difference between the CIS and TRANS system is that in CIS activities of endogenous TFs are measured, whereas the TRANS assay evaluates changes in activities of exogenous, chimeric NR-Gal4 proteins. […] At the end of 24 hour incubation, total RNA was isolated using TriZol reagent (Invitrogen). The isolated RNA is then reverse-transcribed using oligo(dT) primer and Mo-MLV reverse transcriptase (Invitrogen) with DNAse I (Ambion) treatment for 30 min. The one-tenth of the produced cDNA was amplified by PCR using Taq DNA polymerase (Invitrogen) and two reporter sequence-specific primers. The PCR products were fluorescently labeled by primer extension with 6-arboxyfluorescein (6-FAM) 5'-labeled reporter sequence-specific primer (2 min at 95 C, 20 s at 68 C and 10 min at 72 C) and these products were digested with 5U of HpaI (New England Biolabs) for 2h at 37 C. The fragments were purified using Qiaquick PCR columns (Qiagen), analyzed on an ABI 3130xL genetic analyzer (Applied Biosystems) with peak positions identified by using a set of X-rhodamine (ROX)-labeled MapMarker1000 molecular weight standards (BioVentures). The raw capillary electrophoresis data was processed using Attagraph software (Attagene).
SMILES,outcome,AC50
FC(F)(Br)C(F)(F)C(F)(F)C(F)(F)C(F)(F)C(F)(F)Br,inactive,–
CCCCCC=O,inactive,–
OCC(F)(F)C(F)(F)C(F)(F)C(F)F,inactive,–
Cc1ccc(S(=O)(=O)NCl)cc1,inactive,–
FC(F)(F)C(F)(F)C(F)(F)C(F)(F)CCI,inactive,–
O=S(=O)(OCC(F)F)C(F)(F)F,inactive,–
Cc1cc(C)cc(O)c1,inactive,–
FC(F)(F)C(F)(F)C(F)(F)C(F)(F)C(F)(F)CCI,inactive,–
FC(F)(F)C(F)(F)C(F)(F)C(F)(F)C(F)(F)C(F)(F)C(F)(F)C(F)(F)F,inactive,–
C=C(C)C(=O)OCC(F)(F)C(F)(F)C(F)(F)C(F)(F)C(F)(F)C(F)(F)C(F)(F)F,inactive,–
CC(C)=CCCC(C)CCOC(=O)C(C)C (stereo not given),inactive,–
O=C(O)C(F)(F)C(F)(F)C(F)(F)C(F)(F)C(F)(F)C(F)(F)C(F)(F)C(F)(F)C(F)(F)C(F)(F)C(F)(F)C(F)(F)F,inactive,–
CCN(Cc1cccc(S(=O)(=O)O)c1)c1ccc(C(=C2C=CC(=[N+](CC)Cc3cccc(S(=O)(=O)O)c3)C=C2)c2ccc(O)cc2S(=O)(=O)[O-])cc1,inactive,–
C=CC(F)(F)C(F)(F)C(F)(F)C(F)(F)C(F)(F)C(F)(F)C(F)(F)C(F)(F)C=C,inactive,–
O=C(O)C(F)(F)C(F)(F)C(F)(F)F,inactive,–
N=C(N)C(F)(F)C(F)(F)C(F)(F)C(F)(F)C(F)(F)C(F)(F)C(F)(F)F,inactive,–
FC(F)(F)C(F)(F)C(F)(F)C(F)(F)C(F)(F)C(F)(F)CCS,inactive,–
CN(C)Cc1ccccc1O,–,179 µM (active)
C=CC(F)(F)C(F)(F)C(F)(F)C(F)(F)C(F)(F)C(F)(F)C(F)(F)C(F)(F)F,inactive,–
CCc1ccc(C(c2ccc(CC)cc2)C(Cl)Cl)cc1,inactive,–

SMILES,outcome,AC50
Nc1ccc(S(=O)(=O)Nc2nccs2)cc1,inactive,–
FC(F)(F)C(F)(F)C(F)(F)C(F)(F)C(F)(F)C(F)(F)C(F)(F)I,inactive,–
CCC(=O)OCCc1ccccc1,inactive,–
FC1CC(F)(F)C(F)(F)C1(F)F (stereo not given),inactive,–
C(=C(c1ccccc1)c1ccccc1)c1ccccc1,inactive,–
COC(OC(C)=O)c1ccccc1 (stereo not given),inactive,–
O=C(OCCOCCOCCOC(=O)c1ccccc1)c1ccccc1,inactive,–
OC[C@@H](O)[C@@H](O)[C@H](O)[C@@H](O)CO,inactive,–
O=C(C=Cc1ccccc1)OCC=Cc1ccccc1,inactive,–
c1ccc(-c2ccccc2-c2ccccc2)cc1,inactive,–
CCCCCCOC(=O)c1ccccc1O,inactive,–
O=S(=O)(O)c1ccc2ccccc2c1,inactive,–
OCCCC(F)(F)C(F)(F)C(F)(F)F,inactive,–
C=C(C)C(=O)OCCC(F)(F)C(F)(F)C(F)(F)C(F)(F)C(F)(C(F)(F)F)C(F)(F)F,inactive,–
OCC(F)(F)C(F)(F)C(F)(F)C(F)(F)C(F)(F)C(F)(F)F,inactive,–
C=CC(=O)OCC(F)(F)C(F)(F)C(F)(F)C(F)(F)C(F)(F)C(F)(F)C(F)(F)F,inactive,–
CNC(=S)NC,inactive,–
CC(C)OC(=O)c1ccccc1C(=O)OC(C)C,inactive,–
FC(F)(F)C(F)(F)C(F)(F)CI,inactive,–
O=C(CC(=O)C(F)(F)C(F)(F)F)C(F)(F)F,inactive,–
